Our source for the growth values is PubChem BioAssay (NCI).

Molecules are shown by their SMILES. The panel holds about 83,000 compounds, 20% with a hit somewhere; the sample as a whole holds those more often.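 Results are percent growth after 48 hours of single-concentration exposure. 100 means growth as in untreated cells, lower positive values show inhibition; negative values down to -100 show cell death.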 Values without a mark were called inactive. Calls of active or inactive are those of the source. Rule for the calls: active = growth percent below 10; inactive = the rest.

Test systems include SR leukemia; RPMI-8226 leukemia; OVCAR-8 ovarian; OVCAR-5 ovarian; OVCAR-4 ovarian; SK-OV-3 ovarian; IGROV1 ovarian; OVCAR-3 ovarian; HS 578T breast; T-47D breast; BT-549 breast; MDA-MB-435 melanoma; SW-620 colon; MCF7 breast; HCT-116 colon; HCC-2998 colon; KM12 colon; NCI/ADR-RES ovarian.
Holding throughout (test): NCI-60 one-dose screen, 48 h (100 = growth as untreated, 0 = no growth, -100 = all killed)
What all share (settings): 10 µM

`CCOC(=O)c1ccc(NC(=O)Nc2nncs2)cc1`: the growth is 9.88% (active) in the assay with SR leukemia; 6.49% (active) in the assay on RPMI-8226 leukemia; 10.8% in the assay with OVCAR-8 ovarian; 42.4% in the assay on OVCAR-5 ovarian; 49.9% in the assay with OVCAR-4 ovarian; 3.12% (active) in the assay on SK-OV-3 ovarian. In addition, the growth was 16.5% in the assay on IGROV1 ovarian; -32.7% (active) in the assay on OVCAR-3 ovarian; 25.3% in the assay with HS 578T breast; 49.3% in the assay with T-47D breast; 13.7% with BT-549 breast; -41.3% (active) in the assay with MDA-MB-435 melanoma. Also, the growth in the assay with SW-620 colon is 18%; in the assay on MCF7 breast, 21.7%; in the assay with HCT-116 colon, 12.6%; with HCC-2998 colon, 18.8%; in the assay on KM12 colon, 12.4%.
For `O=C(Nc1cccc(C(F)(F)F)c1)C(Cl)Cl`, the growth is 94.3% in the assay on SR leukemia; 98.5% with RPMI-8226 leukemia; 98.7% with OVCAR-8 ovarian; 105% with OVCAR-5 ovarian; 110% with OVCAR-4 ovarian; 103% in the assay with SK-OV-3 ovarian. The growth in the assay with IGROV1 ovarian was 92.5%; in the assay with OVCAR-3 ovarian it was 107%; in the assay on NCI/ADR-RES ovarian, 104%; in the assay on T-47D breast it was 87.9%; in the assay with BT-549 breast, 102%; in the assay on MDA-MB-435 melanoma it was 103%. Also, the growth was 104% with SW-620 colon; 90.2% in the assay on MCF7 breast; 98.1% in the assay with HCT-116 colon; 105% with HCC-2998 colon; 94.8% with KM12 colon.
For the molecule `Cc1ccc(S(=O)(=O)Nc2cccc3[nH]c(C(F)(F)F)nc23)cc1`, the growth in the assay on SR leukemia is 10.8%; with RPMI-8226 leukemia it was -3.69% (active); in the assay with OVCAR-8 ovarian, 31%; with OVCAR-5 ovarian it was 35.3%; in the assay with OVCAR-4 ovarian, 36%; in the assay on SK-OV-3 ovarian, 4.74% (active). The growth in the assay with IGROV1 ovarian is 51.4%; with OVCAR-3 ovarian, 4.74% (active); in the assay with NCI/ADR-RES ovarian, 4.81% (active); in the assay with T-47D breast it was 47.2%; with BT-549 breast it was 52%; in the assay on MDA-MB-435 melanoma, -31.5% (active). For the same molecule, the growth with SW-620 colon is 18.6%; with MCF7 breast, 13.2%; in the assay with HCT-116 colon, 23.8%; in the assay with HCC-2998 colon it was 28.1%; with KM12 colon, 21%.
Turning to `COc1cc(-c2cc(-c3ccc(C)cc3)nc3nc(N)[nH]c(=O)c23)ccc1Oc1ccnc2cc(Cl)ccc12`, the growth in the assay on SR leukemia was 50.9%; with RPMI-8226 leukemia, 60.1%; in the assay with OVCAR-8 ovarian, 79.5%; in the assay on OVCAR-5 ovarian, 115%; in the assay on OVCAR-4 ovarian it was 66.3%; in the assay on SK-OV-3 ovarian, 95.3%. Also, the growth in the assay on IGROV1 ovarian was 77.9%; with OVCAR-3 ovarian it was 84.1%; in the assay on NCI/ADR-RES ovarian, 100%; with T-47D breast, 69.6%; with BT-549 breast, 112%; with MDA-MB-435 melanoma it was 85.3%. The growth is 98.2% with SW-620 colon; 51.2% in the assay with MCF7 breast; 88.8% in the assay with HCT-116 colon; 79.5% in the assay on HCC-2998 colon; 67% in the assay with KM12 colon.
As to `COc1cc2nc(Sc3sc(N)nc3C)n(-c3ccc(Oc4ccccc4)cc3)c(=O)c2cc1OC`, the growth is -43.4% (active) in the assay on SR leukemia; 67.6% with RPMI-8226 leukemia; 85% in the assay with OVCAR-8 ovarian; 106% in the assay on OVCAR-5 ovarian; 50.7% in the assay with OVCAR-4 ovarian; 114% in the assay with SK-OV-3 ovarian. In addition, the growth is 107% in the assay on IGROV1 ovarian; 93.5% in the assay with OVCAR-3 ovarian; 75.2% in the assay with NCI/ADR-RES ovarian; 77.3% with T-47D breast; 71.3% in the assay with BT-549 breast; 93.3% in the assay with MDA-MB-435 melanoma. Also, the growth in the assay with SW-620 colon is 81.2%; in the assay on MCF7 breast it was 74.4%; with HCT-116 colon, 47.4%; in the assay with HCC-2998 colon, 80.4%; in the assay on KM12 colon, 93.5%.
In the case of `O=C(Nc1cccc(-c2nc3ccccc3[nH]2)c1)c1cccc(NC(=O)c2ccco2)c1`, the growth with SR leukemia was 23.5%; in the assay with RPMI-8226 leukemia, 69.2%; in the assay on OVCAR-8 ovarian it was 87.2%; with OVCAR-5 ovarian, 93.8%; in the assay on OVCAR-4 ovarian, 80%; in the assay with SK-OV-3 ovarian, 102%. In addition, the growth in the assay with IGROV1 ovarian was 86.2%; with OVCAR-3 ovarian it was 98.3%; in the assay with NCI/ADR-RES ovarian, 84.9%; with T-47D breast, 65.9%; in the assay with BT-549 breast, 96.3%; with MDA-MB-435 melanoma, -1.71% (active). Besides, the growth is 96.6% in the assay with SW-620 colon; 61.8% with MCF7 breast; 58.4% in the assay on HCT-116 colon; 96.6% with HCC-2998 colon; 88.1% in the assay on KM12 colon.
Consider `COc1ccc(OC)c([N+](=O)[O-])c1C=O`, for which the growth was 37.2% in the assay on SR leukemia; 75.1% in the assay with RPMI-8226 leukemia; 97.8% in the assay with OVCAR-8 ovarian; 107% in the assay with OVCAR-5 ovarian; 105% with OVCAR-4 ovarian; 101% in the assay with SK-OV-3 ovarian. Moreover, the growth was 101% with IGROV1 ovarian; 101% in the assay on OVCAR-3 ovarian; 113% with NCI/ADR-RES ovarian; 56.5% in the assay on T-47D breast; 117% with BT-549 breast; 101% in the assay on MDA-MB-435 melanoma. In addition, the growth with SW-620 colon was 65.1%; with MCF7 breast it was 38.2%; with HCT-116 colon it was 50.7%; with HCC-2998 colon, 110%; with KM12 colon, 95.8%.
As for `Cc1ccc2oc(=O)cc(/C(=C3/C=CC=N3)c3ccc[nH]3)c2c1`, the growth with SR leukemia is -9.31% (active); in the assay with RPMI-8226 leukemia it was -16.9% (active); in the assay with OVCAR-8 ovarian, -20.2% (active); in the assay on OVCAR-5 ovarian, 21.1%; in the assay with OVCAR-4 ovarian, 28%; in the assay with SK-OV-3 ovarian, -16% (active). Moreover, the growth in the assay on IGROV1 ovarian was 16.6%; in the assay on OVCAR-3 ovarian, -23.3% (active); in the assay on NCI/ADR-RES ovarian it was 0.0095% (active); in the assay with T-47D breast, -1.91% (active); in the assay on BT-549 breast it was -11.4% (active); in the assay on MDA-MB-435 melanoma it was -24.8% (active). The growth with SW-620 colon was 20.9%; in the assay with MCF7 breast, 7.32% (active); with HCT-116 colon, 1.45% (active); in the assay on HCC-2998 colon, -17% (active); in the assay on KM12 colon it was -17.6% (active).
Take `CCOC(=O)/C(C#N)=C(/C)C1CC1`: the growth with SR leukemia is 102%; in the assay on RPMI-8226 leukemia, 98.4%; in the assay with OVCAR-8 ovarian, 107%; with OVCAR-5 ovarian, 105%; in the assay on OVCAR-4 ovarian, 104%; with SK-OV-3 ovarian, 111%. Further, the growth was 121% in the assay on IGROV1 ovarian; 101% in the assay on OVCAR-3 ovarian; 111% with NCI/ADR-RES ovarian; 103% in the assay on T-47D breast; 107% with BT-549 breast; 106% with MDA-MB-435 melanoma. Moreover, the growth was 108% with SW-620 colon; 101% in the assay on MCF7 breast; 110% in the assay on HCT-116 colon; 112% in the assay with HCC-2998 colon; 106% in the assay on KM12 colon.
